We go through 65 compounds from PubChem BioAssay AID588342 (National Center for Advancing Translational Sciences (NCATS), 2011).

In all, about 360,000 compounds went through this assay and about 25,000 (6.9%) were called active. About 9% were inconclusive and are not listed. Calls follow the shape of the dose curve; as a rule, active = well fitted inhibition curve with a large enough effect; inconclusive = small, poorly fitted or top-dose-only effect; inactive = flat fitted curve, though single readings scatter. The entries come from a sample that favours actives as a whole. A call without a number means that no potency is given here.
Potency is read from the fitted curve at half-maximal effect.

Sequence of Luciferin 4-monooxygenase (Photinus pyralis) (P08659 whole entry, looked up): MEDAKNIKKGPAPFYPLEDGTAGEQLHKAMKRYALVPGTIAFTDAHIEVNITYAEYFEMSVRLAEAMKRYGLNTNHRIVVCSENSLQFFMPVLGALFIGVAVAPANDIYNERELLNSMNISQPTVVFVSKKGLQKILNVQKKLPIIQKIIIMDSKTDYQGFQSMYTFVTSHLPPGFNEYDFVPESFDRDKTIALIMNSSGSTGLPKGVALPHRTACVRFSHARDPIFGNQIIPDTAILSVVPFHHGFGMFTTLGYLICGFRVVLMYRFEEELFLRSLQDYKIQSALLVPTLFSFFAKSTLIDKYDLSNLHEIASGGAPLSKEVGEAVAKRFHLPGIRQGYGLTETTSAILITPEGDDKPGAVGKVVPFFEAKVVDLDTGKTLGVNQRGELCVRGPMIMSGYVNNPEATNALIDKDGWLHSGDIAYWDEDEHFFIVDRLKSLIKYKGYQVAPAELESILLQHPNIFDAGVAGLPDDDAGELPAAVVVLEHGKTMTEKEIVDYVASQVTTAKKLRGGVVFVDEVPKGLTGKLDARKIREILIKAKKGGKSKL

This test concerns the target Luciferin 4-monooxygenase (Photinus pyralis) (UniProt P08659). Briefly: qHTS profiling assay for firefly luciferase inhibitor/activator using purifed enzyme and Km concentrations of substrates (counterscreen for miR-21 project). Also: nearly all actives have a fitted effect of over 55% in size. The conditions noted are these: purified FLuc, luminescence inhibition; series mostly up to 57.5 µM. The procedure, abridged:
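Biochemical qHTS of compounds, final roughly 60 µM downward over six points, against 10 nM purified firefly luciferase using Km concentrations of substrates (10 uM D-luciferin, 10 uM ATP) in Tris acetate pH 7.5 buffer; luminescence output.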
(In general: Quantitative high-throughput screening tests each substance at several concentrations.)
Take `Cc1ccc(C)c(OCCC(=O)Nc2cccc(S(=O)(=O)N3CCCC3)c2)c1`: the Potency result is “inactive”.

In the case of `CC(C)CNC(=O)/C=C/C(=O)O`, the Potency result is “inactive”.

For the compound `CCc1ccc(NC(=O)CCS(=O)(=O)c2cc3c(cc2Cl)NC(=O)CO3)cc1`, the Potency entry is “inactive”.

Consider `COc1cc(NC(=O)c2cc(C3CC3)nc3c2c(C)nn3-c2ccccc2)cc(OC)c1`, for which the Potency result was “inactive”.

Regarding `COc1cccc(C(=O)N/N=C(\C)c2cccc(NC(=O)c3ccc(F)cc3)c2)c1OC`, the Potency is 13.5 µM (active).

For the compound `O=C(Nc1cccnc1Cl)c1cc(-c2cccc(Cl)c2)on1`, the Potency entry is “inactive”.

With `COc1cc(NC(=O)c2nn(-c3ccc(C)cc3)c(=O)c3c2c2ccccc2n3C)cc(OC)c1OC`, the Potency result was “inactive”.

On to `COc1ccc(Cn2ccc3nc(C)c(C(=O)Nc4ccc(C)c(F)c4)cc3c2=O)cc1`, for which the Potency entry is “inactive”.

`CN(Cc1ccccc1)S(=O)(=O)c1ccc(F)c(C(=O)Nc2cccc(Cl)c2Cl)c1`: the Potency entry is “inactive”.

With `O=C(Nc1nnc(S(=O)(=O)N2CCCc3ccccc32)s1)c1cccc(F)c1`, the Potency result is “inactive”.

Turning to `CN(C(=O)CCN1C(=O)/C(=C/c2ccccc2F)SC1=S)C1CCS(=O)(=O)C1` (stereo not given), the Potency was 26.9 µM (active).

With `Cc1ccc(/C=N/NC(=O)c2sccc2OCc2ccc(F)cc2)cc1`, the Potency is 1.35 µM (active).

As for `Cc1ccc(NC(=O)c2cn3c4c(ccc(Cl)c4c2=O)OC(C)C3)cc1C` (stereo not given), the Potency result is “inactive”.

On to `COCCCNC(NC(=O)c1ccc(C)cc1)C(Cl)(Cl)Cl` (stereo not given), for which the Potency result is “inactive”.

As for `COc1ccc(CC(=O)Nc2ccc(C(=O)NC(C)(C)C)cc2)cc1`, the Potency entry was “inactive”.

Consider `O=C(Nc1nc2c(s1)CCCC2)c1ccccc1F`, for which the Potency was 0.338 µM (active).

In the case of `Cc1cc(NC(=O)c2cccc(N3C(=O)CCC3=O)c2)no1`, the Potency entry is “inactive”.

In the case of `CC(=O)NS(=O)(=O)c1ccc(NC(=O)C2C3C=CC(C3)C2C(=O)O)cc1` (stereo not given), the Potency entry was “inactive”.

As for `CC1=C(C(=O)N2CCN(c3cccc(C(F)(F)F)c3)CC2)C2(CCCCC2)OC1=O`, the Potency entry is “inactive”.

Consider `O=C(c1cc(-c2ccc(O)cc2)on1)N1CCOCC1`, for which the Potency was 9.53 µM (active).

As to `CC1Cc2ccccc2N1S(=O)(=O)c1cccc(C(=O)NCC(c2ccco2)N2CCCC2)c1` (stereo not given), the Potency entry was “inactive”.

As to `CCOC(=O)c1c(C)[nH]c(CCC(=O)NCCCN2CCN(c3cc(C)ccc3C)CC2)c1C`, the Potency result was “inactive”.

With `c1ccc(-c2cc(-c3ccccc3)[nH]n2)cc1`, the Potency is 7.57 µM (active).

For `COC(=O)c1sc2ncccc2c1-n1c(C)ccc1C`, the Potency entry is “inactive”.

Consider `CCCc1cc(=O)oc2cc(OCC(=O)Nc3ccc(CN4CCOCC4)cc3)c(Cl)cc12`, for which the Potency result is “inactive”.

For `COc1cc(OC)cc(C(=O)NCCSCc2ccco2)c1`, the Potency result is “inactive”.

Regarding `COc1ccc(N2C(=O)NC(NS(=O)(=O)c3ccc(Cl)cc3)(C(F)(F)F)C2=O)cc1` (stereo not given), the Potency result is “inactive”.

With `O=C(c1c(F)cccc1F)N1CCN(S(=O)(=O)c2ccc3c(c2)OCCO3)CC1`, the Potency result was “inactive”.

For `COCC(C)NS(=O)(=O)c1ccc(N2CCCCS2(=O)=O)cc1` (stereo not given), the Potency result was “inactive”.

For the compound `O=C(/C=C/c1ccccc1)Nc1nnc(SCC(=O)c2ccc3ccccc3c2)s1`, the Potency result is “inactive”.

Regarding `CCS(=O)(=O)N1CCc2cc(C(=O)NCc3ccc(OC)cc3)ccc21`, the Potency entry is “inactive”.

`COc1cccc(/C=C2\SC(=N)N(c3ccc(F)cc3)C2=O)c1`: the Potency entry was “inactive”.

Regarding `Cc1c(NC(=O)c2cc(-c3ccc(Cl)s3)nc3ccccc23)c(=O)n(-c2ccccc2)n1C`, the Potency result was “inactive”.

For the compound `CCOCCCNC(=O)C(NC(=O)c1ccccc1O)c1ccccc1` (stereo not given), the Potency result was “inactive”.

Consider `S=C(NCCc1ccccc1)NCc1ccccc1Cl`, for which the Potency entry is “inactive”.

With `CCSc1ncc(Cl)c(C(=O)Nc2c(C(=O)c3ccccc3)oc3ccccc23)n1`, the Potency result is “inactive”.

Regarding `O=C(Nc1ccc2c(c1)OCO2)c1ccc(N2C(=O)c3ccccc3C2=O)cc1`, the Potency entry was “inactive”.

Regarding `COc1cccc2c1cc1c(=O)n(CC(=O)N3CCN(c4ccccc4)CC3)nc(C)n12`, the Potency result was “inactive”.

Turning to `Cc1cc(N=Nc2ccc3ccccc3c2)ccc1O`, the Potency was 1.35 µM (active).

As to `CCC(=O)N1CCc2cc(S(=O)(=O)NC(C(=O)Nc3ccc(C(C)=O)cc3)C(C)C)ccc21` (stereo not given), the Potency result was “inactive”.

Consider `CC(=O)c1sc(N/N=C\c2ccc(C)cc2)nc1C`, for which the Potency is 2.39 µM (active).

Consider `COC(=O)c1nc(NC(=O)c2ccc(F)cc2)n[nH]1`, for which the Potency result is “inactive”.

For the compound `C=CCC(Nc1ccccc1)c1cccc(OC)c1OC` (stereo not given), the Potency result was “inactive”.

As for `CCc1ccccc1NC(=O)c1ccc2snnc2c1`, the Potency entry is “inactive”.

Take `CCOc1ccc(C(=O)Nc2c3c(nn2-c2ccccc2)CS(=O)(=O)C3)cc1`: the Potency entry is “inactive”.

On to `CCC(=O)Nc1c(C(=O)N2CCN(c3ccc(F)cc3)CC2)oc2ccccc12`, for which the Potency entry was “inactive”.

As to `CCNC(=O)c1ccc(OCC(=O)Nc2ccc(F)cc2)c(OC)c1`, the Potency result was “inactive”.

On to `CC(C)(C)NC(=O)CSc1nc(-c2ccc(F)cc2)cc(C(F)(F)F)n1`, for which the Potency result was “inactive”.

As to `Cc1cc(NC(=O)c2ccc(F)cc2)ccc1NC(=O)c1ccco1`, the Potency was 16.9 µM (active).

In the case of `COc1ccc(/C=C/C(=O)Nc2ccc(C34CC5CC(CC(O)(C5)C3)C4)cc2)cc1OC`, the Potency is 0.601 µM (active).

In the case of `CN(C(=O)CSc1nnc(NC(=O)Nc2ccccc2)s1)c1ccccc1`, the Potency entry is “inactive”.

With `COc1ccc(N2CCN(C(=O)c3ccccc3NC(=O)C3=C(C)OCCS3)CC2)cc1`, the Potency entry was “inactive”.

`Cc1cc(C)cc(NC(=O)C(OC(=O)c2ccc(O)cc2)c2ccccc2)c1` (stereo not given): the Potency result was “inactive”.

Turning to `Cc1cc(N2CCN(c3cccc(C(F)(F)F)c3)CC2)n2nc(-c3ccccc3)nc2n1`, the Potency entry is “inactive”.

For `O=C(Cn1c(=O)n(-c2ccc(F)cc2)c(=O)c2sccc21)Nc1cccc(C(F)(F)F)c1`, the Potency result was “inactive”.

With `Clc1ccccc1SCc1nc2ccccc2[nH]1`, the Potency is 13.5 µM (active).

As to `O=C(c1cnn2ccccc12)N1CCc2ccccc21`, the Potency was 6.75 µM (active).

For `c1ccc(-c2noc(-c3cccs3)n2)nc1`, the Potency is 3.01 µM (active).

Regarding `O=C(COC(=O)c1c2c(nc3ccccc13)CCCC2)c1ccc(Br)s1`, the Potency was 15.1 µM (active).

On to `O=C(CCc1nc2ccccc2c(=O)[nH]1)OCC(=O)c1cccc(Cl)c1`, for which the Potency entry is “inactive”.

For the compound `CSc1ccccc1OCc1cc(C(=O)N(C)CCc2c(C)n[nH]c2C)no1`, the Potency entry was “inactive”.

On to `CN1CCC(N(C)S(=O)(=O)c2ccc(NC(=O)c3cccc(C#N)c3)cc2)CC1`, for which the Potency result was “inactive”.

As for `COCC(=O)N=Nc1c(O)[nH]c2ccccc12`, the Potency result was “inactive”.

For the compound `COc1ccccc1CNC(=O)C(=O)NCC(c1cccs1)S(=O)(=O)c1cccs1` (stereo not given), the Potency result is “inactive”.

Regarding `CN=C1C=C/C(=N/N=c2\ccn(O)cc2C)C=C1C`, the Potency is 15.1 µM (active).
